Compounds without any hit were thinned out: in the full panel of roughly 83,000, 20% have a hit.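 The test compound was applied at a single concentration to cells in 96-well plates for 48 hours, and percent growth was recorded.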 Calls of active or inactive are those of the source. The calls were made as follows: active = growth percent below 10; inactive = the rest.
What follows are compounds tested on HS 578T breast (assay: NCI-60 one-dose screen, 48 h (100 = growth as untreated, 0 = no growth, -100 = all killed)). Details: 10 µM unless noted.

Question: For `Cc1cn(-c2cc(NC(=O)c3cncc(C#Cc4cnc(N)c5ncccc45)c3)cc(C(F)(F)F)c2)cn1`, which growth is on record?
Answer: 60.1% (inactive)

Question: `O=C(Cn1cc(CSc2nc3ccccc3o2)nn1)Nc1ccc(F)cc1F` was tested. Which growth did it give?
Answer: 107% (inactive)

Question: `Cc1c2cnccc2c(C)c2c1c1cc(C#N)ccc1n2C` was tested. Which growth did it give?
Answer: -18% (active)

Question: For `CNC(=O)c1ccccc1Oc1nc(Nc2cc(OC)c(OC)c(OC)c2)ncc1Br`, which growth is on record?
Answer: 69.2% (inactive)

The compounds below were run on NCI/ADR-RES ovarian in the same assay as above. Details: 10 µM unless noted.

Question: `COCCOc1cc2ncnc(N3CCN(c4ncc(S(=O)(=O)N5CCCCC5)cn4)CC3)c2cc1OCCOC` was tested. Which growth did it give?
Answer: 97.6% (inactive)

Question: `COC(=O)[C@]1(C)CCC[C@]2(C)[C@H]3C[C@H]4C(C(C)C)=C[C@]3(CC[C@H]21)[C@@H]1C(=O)CC[C@H](OCCC#N)[C@@H]14` was tested. Which growth did it give?
Answer: 77.8% (inactive)

Question: `O=C(O)CCN1C(=O)/C(=C/C(Cl)=C/c2ccccc2)SC1=S` was tested. Which growth did it give?
Answer: 11.3% (inactive)

Question: `O=C(/C=C/c1cccc(Cl)c1)c1ccc(Nc2nc(Nc3ccc(F)cc3)nc(Nc3ccc(Cl)cc3)n2)cc1` was tested. Which growth did it give?
Answer: 100% (inactive)

Question: How did the growth turn out when `CC(C)(Sc1cc(C(C)(C)C)c(O)c(C(C)(C)C)c1)Sc1cc(C(C)(C)C)c(OC(=O)CCCC(=O)O)c(C(C)(C)C)c1` was run?
Answer: 78.7% (inactive)

Question: Which growth does the source give for `Fc1cc2c(cc1Cl)N(c1ncnc3ccc(-c4ccc5n[nH]nc5c4)cc13)CC2` here?
Answer: 87.3% (inactive)

Question: With `CCSC(SCC)c1ccc(Cl)cc1` as the compound, how does the growth read?
Answer: 97.1% (inactive)

Question: `O=C(Nc1nc2ccc(C(=O)N3CCN(/C=C/c4ccccc4)CC3)cc2s1)c1ccc(NCCc2ccccc2)c([N+](=O)[O-])c1` was tested. Which growth did it give?
Answer: 70.2% (inactive)

Source: PubChem BioAssay (NCI)
